PubChem BioAssay AID1159580 (chemical genetic matrix, 2015)
“And” between values parts separate entries of the source, which are not always exact repeats. Equal values may be shown once. Hit rate of the full screen: of about 5,500 compounds, about 2,000 (36%) were called active. About 18% were inconclusive and are not listed. Rule as the data show it: active = normalized growth mostly below about 0.91 (no sharp cut-off); inconclusive = no clear call, values can overlap the other calls; inactive = mostly above about 0.92. This is one part of the list.

Test: chemical genetic growth profiling, strain panel (AID 1159580);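 also: tested at 20 µM; growth read once vehicle control cultures reached saturation at 30 °C; 1 = growth at the plate median or of vehicle wells; lower values mean less growth of the strain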
Settings: S. cerevisiae deletion strains, growth OD

Measured: normalized growth

CC(CCc1ccccc1)NCC(O)c1ccc(O)c(C(N)=O)c1 (stereo not given)
inactive: locus YAL013W, strain DEP1, hits give low values 1 | locus YAL021C, strain ccr4, hits give low values 1 | locus YAL026C, strain drs2, hits give low values 1.01 | locus YAL030W, strain snc1, hits give low values 0.997 | locus YAL040C, strain CLN3, hits give low values 1.01 | locus YBL061C, strain skt5, hits give low values 1.01 | locus YBR009C, strain hhf1, hits give low values 1 | locus YBR021W, strain FUR4, hits give low values 1.01 | locus YBR023C, strain chs3, hits give low values 1.01 | locus YBR171W, strain sec66, hits give low values 1.01 | locus YBR229C, strain ROT2, hits give low values 1 | locus YBR231C, strain swc5, hits give low values 1.01 | locus YBR279W, strain paf1, hits give low values 1 | locus YCL011C, strain gbp2, hits give low values 1.01 | locus YCL016C, strain dcc1, hits give low values 1.01 | locus YCL029C, strain bik1, hits give low values 1.01 | locus YCL061C, strain MRC1 (second series), hits give low values 1.01 | locus YCL061C, strain MRC1, hits give low values 0.997 | locus YCL069W, strain vba3, hits give low values 1 | locus YCR088W, strain abp1, hits give low values 1.01 | locus YDL005C, strain med2, hits give low values 1.01 | locus YDL035C, strain GPR1, hits give low values 1.01 | locus YDL040C, strain nat1, hits give low values 1.01 | locus YDL074C, strain BRE1, hits give low values 0.977 | locus YDL101C, strain DUN1, hits give low values 1 | locus YDL134C, strain PPH21, hits give low values 1.02 | locus YDL185W, strain tfp1, hits give low values 1.01 | locus YDL192W, strain arf1, hits give low values 1.01 | locus YDR001C, strain nth1, hits give low values 1.01 | locus YDR069C, strain doa4, hits give low values 1.01 | locus YDR101C, strain arx1, hits give low values 0.999 | locus YDR137W, strain rgp1, hits give low values 1.01 | locus YDR150W, strain NUM1, hits give low values 1 | locus YDR159W, strain sac3, hits give low values 1.01 | locus YDR162C, strain NBP2, hits give low values 1.02 | locus YDR195W, strain ref2 1.01 | locus YDR297W, strain sur2, hits give low values 1.01 | locus YDR318W, strain mcm21, hits give low values 1.02 | locus YDR334W, strain swr1, hits give low values 0.99 | locus YDR335W, strain msn5, hits give low values 1 | locus YDR363W, strain ESC2, hits give low values 1 | locus YDR388W, hits give low values 1.02 | locus YDR392W, strain spt3, hits give low values 1 | locus YDR502C, strain sam2, hits give low values 1.01 | locus YEL003W, strain gim4, hits give low values 0.999 | locus YEL037C, strain rad23, hits give low values 1 | locus YEL061C, strain CIN8 (second series), hits give low values 1.01 | locus YEL061C, strain CIN8, hits give low values 0.997 | locus YER002W, strain NOP16, hits give low values 1.03 | locus YER015W, strain faa2, hits give low values 0.997 | locus YER016W, strain bim1, hits give low values 1 | locus YER110C, hits give low values 1.02 | locus YER111C, strain swi4, hits give low values 1.01 | locus YER155C, strain BEM2 (second series), hits give low values 1.01 | locus YER155C, strain BEM2, hits give low values 1 | locus YER167W, strain BCK2, hits give low values 1.02 | locus YFR010W, strain ubp6, hits give low values 1 | locus YGL078C, strain dbp3, hits give low values 1.01 | locus YGL086W, strain mad1, hits give low values 1.01 | locus YGL167C, strain pmr1, hits give low values 1 | locus YGL173C, strain kem1, hits give low values 1.01 | locus YGL227W, strain vid30, hits give low values 1.02 | locus YGL240W, strain doc1, hits give low values 1 | locus YGL248W, strain PDE1, hits give low values 0.992 | locus YGL253W, strain hxk2, hits give low values 1 | locus YGR078C, strain PAC10, hits give low values 0.985 | locus YGR135W, strain pre9, hits give low values 1.05 | locus YGR252W, strain gcn5, hits give low values 0.996 | locus YHR013C, strain ard1, hits give low values 1 | locus YHR027C, strain rpn1, hits give low values 1 | locus YHR030C, strain SLT2, hits give low values 1 and 1.02 | locus YHR079C, strain IRE1 (second series), hits give low values 1.02 | locus YHR079C, strain IRE1, hits give low values 1.04 | locus YHR094C, strain hxt1, hits give low values 1.02 | locus YHR129C, strain ARP1, hits give low values 1.01 | locus YHR142W, strain chs7, hits give low values 1.02 | locus YHR200W, strain rpn10, hits give low values 1.01 | locus YIL066C, strain RNR3, hits give low values 0.995 | locus YIL073C, strain SPO22, hits give low values 1.1 | locus YIL125W, strain kgd1, hits give low values 1.01 | locus YIR030C, strain dcg1, hits give low values 1.03 | locus YJL092W, strain hpr5, hits give low values 1.01 | locus YJL095W, strain BCK1 (second series), hits give low values 1.01 | locus YJL095W, strain BCK1, hits give low values 0.981 and 1.05 | locus YJL115W, strain asf1, hits give low values 1 | locus YJL129C, strain trk1, hits give low values 1 | locus YJL134W, strain LCB3, hits give low values 1 | locus YJL154C, strain vps35, hits give low values 1 | locus YJL164C, strain tpk1, hits give low values 0.996 | locus YJL166W, strain qcr8, hits give low values 1 | locus YJL168C, strain set2, hits give low values 1.01 | locus YJL187C, strain SWE1 (second series), hits give low values 0.983 | locus YJL187C, strain SWE1, hits give low values 1.01 | locus YJR043C, strain POL32, hits give low values 0.986 | locus YJR066W, strain TOR1, hits give low values 0.977
